Data on 27 molecules can be found in PubChem BioAssay AID652057 (Broad Institute, 2013).

Hit rate of the full screen: of about 1,400 compounds, about 1,000 (71%) were called active. The rule behind the calls is not given here. The set was probably picked from earlier hits. Only a sample is shown. A call without a number means that no potency is given here. Potency and affinity values are given separately.

The test is described as follows: inhibitors of HIV Env-driven cell fusion, dose response, cherry-pick (AID 652057). The following applies: HeLa-JRFL Env/CEM21 cell fusion, luciferase; series mostly up to 35 µM.
Turning to `O=C(C[C@@H]1C[C@H]2c3cc(NC(=O)Nc4ccccc4)ccc3O[C@H]2[C@H](CO)O1)NCc1cccnc1`, the activity change, negative = inhibition result was “inactive”.
Take `O=C(NCc1cccnc1)c1c[nH]c2cc3c(cc2c1=O)OCCO3`: the activity change, negative = inhibition result is “inactive”.
Take `COc1cc(CSc2nnnn2-c2ccc(C)cc2)cc(OC)c1OC`: the activity change, negative = inhibition result was “inactive”.
With `c1ccc2c(c1)ncn2CCCCOc1ccc2c(c1)CCC2` the entry was “inactive”; with `Cc1ccc(Cn2ncc3c(N4CCN(Cc5ccc(Cl)cc5)CC4)ncnc32)cc1`, “inactive”.
In the case of `COc1ccc(C)cc1NC(=O)CCNS(=O)(=O)c1ccc2c(c1)CC(C)N2C(C)=O` (configuration not stated) it was “inactive”; in that of `COc1ccc(OCC(=O)Nc2ccccc2N2CCCCC2)cc1`, “inactive”; in that of `CCOC(=O)C1CCN(C(=O)c2ccc3c(c2)C(=O)N(c2ccccc2C)C3=O)CC1`, “inactive”.
With `OCC[C@@H]1C[C@@H](O)[C@H](O)[C@]2(OCc3ccccc32)O1` the entry was “inactive”; with `c1ccc2c(c1)CCN(c1ncnc3c1[nH]c1ccccc13)C2`, “inactive”.
`Cc1ccc(Cn2ncc3c(N4CCN(c5ccc(C)cc5)CC4)ncnc32)cc1`: the activity change, negative = inhibition result was “inactive”.
With `CC(=O)c1ccc(S(=O)(=O)N2CCN(c3nc4c(C)c(C)ccc4cc3C#N)CC2)cc1` the entry was “inactive”.
With `O=C(C[C@H]1C[C@@H]2c3cc(NC(=O)C4CCC4)ccc3O[C@@H]2[C@@H](CO)O1)NCC(F)(F)F` the entry was “inactive”.
With `CC(=O)C1=C(C)NC(=S)NC1c1ccccc1` (configuration not stated) the entry was “inactive”; with `CCOC(=O)C1CCCN(Cc2nc(N)nc(Nc3ccc(OC)cc3)n2)C1` (configuration not stated), “inactive”; with `COC(=O)[C@@]1(Cc2ccc(F)cc2)[C@H]2c3cc(C(=O)N(C)C)n(CCO)c3C[C@H]2CN1C(=O)c1ccccc1`, “inactive”.
For `N#CCSc1nnc(-c2sc3ccccc3c2Cl)o1`, the activity change, negative = inhibition result is “inactive”.
In the case of `CO[C@H]1CN(C)C(=O)c2cc(NS(=O)(=O)c3ccc(Cl)cc3)ccc2OC[C@@H](C)N(C)C[C@@H]1C` it was “inactive”.
In the case of `CO[C@H]1CN(C)C(=O)c2cc(NC(C)=O)ccc2OC[C@@H](C)N(Cc2nccs2)C[C@H]1C` it was “inactive”; in that of `CCNC(=O)C[C@@H]1CC[C@@H]2[C@H](COC[C@@H](O)CN2C(=O)c2ccccn2)O1`, “inactive”; in that of `CCCNC(=O)C[C@@H]1C[C@@H]2c3cc(NC(=O)Cc4ccncc4)ccc3O[C@@H]2[C@H](CO)O1`, “inactive”.
In the case of `CN(C)C(=O)C[C@@H]1C[C@H]2c3cc(NS(=O)(=O)c4ccc(F)cc4)ccc3O[C@H]2[C@H](CO)O1` it was “inactive”.
`CCCNC(=O)C[C@H]1C[C@H]2c3cc(NC(=O)Cc4ccncc4)ccc3O[C@H]2[C@H](CO)O1`: the activity change, negative = inhibition entry was “inactive”.
In the case of `COCCNC(=O)C[C@@H]1C[C@H]2c3cc(N(C)C)ccc3O[C@H]2[C@@H](CO)O1` it was “inactive”; in that of `CN(C)C(=O)C[C@H]1C[C@@H]2c3cc(NS(=O)(=O)c4ccc(F)cc4)ccc3O[C@@H]2[C@@H](CO)O1`, “inactive”.
In the case of `CS(=O)(=O)Nc1ccc2c(c1)[C@H]1C[C@H](CC(=O)NCc3ccc(-c4ccccc4)cc3)O[C@H](CO)[C@H]1O2` it was “inactive”.
As for `CS(=O)(=O)Nc1ccc2c(c1)[C@H]1C[C@@H](CC(=O)NCCN3CCCCC3)O[C@@H](CO)[C@H]1O2`, the activity change, negative = inhibition result is “inactive”.
